This is an account of results in PubChem BioAssay (NCI).

About 83,000 compounds went through this panel and 20% of them were active in at least one assay; those are over-represented in the sample as a whole.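 For each line, cells grew in 96-well plates with the test compound present at a single concentration for 48 hours.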 A number with no mark means an inactive call. The source made the active and inactive calls. Rule for the calls: active = growth percent below 10; inactive = the rest.

Some test systems named below: RPMI-8226 leukemia; OVCAR-4 ovarian; SK-OV-3 ovarian; IGROV1 ovarian; OVCAR-3 ovarian; HS 578T breast; NCI/ADR-RES ovarian; OVCAR-8 ovarian; OVCAR-5 ovarian.
Assay in all cases: NCI-60 one-dose screen, 48 h (100 = growth as untreated, 0 = no growth, -100 = all killed)
Holding throughout (settings): 10 µM unless noted

Take `COc1ccc(C(=O)C2C(C#N)C(C#N)C3C=Cc4ccccc4N32)cc1` (configuration not stated): the growth with RPMI-8226 leukemia is 29.9%; with OVCAR-4 ovarian it was 46.4%; in the test on SK-OV-3 ovarian, 55.2%; with IGROV1 ovarian, 23.2%; in the test on OVCAR-3 ovarian, -11.9% (active); with HS 578T breast, 14.4%. Also, the growth in the test on NCI/ADR-RES ovarian is -7.8% (active).

In the case of `COc1cc(/C=C\c2cc(OC)c(OC)c(OC)c2)cc(N)c1OC`, the growth in the test on RPMI-8226 leukemia is 89.7%; in the test with OVCAR-4 ovarian it was 128%; in the test with IGROV1 ovarian, 74.6%; with OVCAR-3 ovarian, 99.6%; with HS 578T breast, 90.1%; with NCI/ADR-RES ovarian, 69.7%.

With `Cc1cc2c(c(C)c1Cl)C(=O)/C(=C/c1ccc(O)c(O)c1)O2`, the growth in the test on OVCAR-8 ovarian is 99.8%; with OVCAR-5 ovarian, 117%; in the test on OVCAR-4 ovarian, 96.3%; with IGROV1 ovarian, 96.9%; in the test with OVCAR-3 ovarian, 109%; with HS 578T breast, 94%. Moreover, the growth in the test with NCI/ADR-RES ovarian is 104%.

For `COc1cc(C(=O)Nc2cc3c(cc2Oc2cc(C)cc(C)c2)C(=O)N(C)[C@@H](CC(=O)N(C)O)C(=O)N3)c(Br)c(OC)c1OC`, the growth in the test with RPMI-8226 leukemia is -26.2% (active); in the test with OVCAR-8 ovarian, 0.573% (active); in the test with OVCAR-5 ovarian, -18.6% (active); with OVCAR-4 ovarian, -33.3% (active); in the test on SK-OV-3 ovarian it was -0.559% (active); in the test on IGROV1 ovarian it was -22.5% (active). Further, the growth in the test with HS 578T breast was -18.1% (active); in the test with NCI/ADR-RES ovarian, 17.9%.

Take `CC(c1ccccc1)C(C(=O)c1ccccc1)c1ccccc1` (configuration not stated): the growth in the test with RPMI-8226 leukemia was 107%; in the test with OVCAR-8 ovarian, 63.7%; in the test on OVCAR-5 ovarian, 101%; with OVCAR-4 ovarian, 96%; in the test with IGROV1 ovarian, 99.5%; in the test with OVCAR-3 ovarian, 110%. In addition, the growth was 91.2% with HS 578T breast and 80.3% in the test with NCI/ADR-RES ovarian.

Take `Cc1ccc(-n2nc3c(c(C#N)c2=O)CC(c2ccccc2[N+](=O)[O-])C([N+](=O)[O-])=C3O)cc1` (configuration not stated): the growth with OVCAR-8 ovarian was 90.2%; with OVCAR-5 ovarian it was 99.8%; in the test with OVCAR-4 ovarian, 75.2%; with IGROV1 ovarian, 86.2%; in the test on OVCAR-3 ovarian it was 87.5%; in the test with HS 578T breast, 77.7%. The growth with NCI/ADR-RES ovarian was 99.8%.

In the case of `O=S(=O)(NCCNc1nccc(-c2c(-c3cccc(O)c3)nc3occn23)n1)c1cccc(F)c1`, the growth in the test with RPMI-8226 leukemia is 97%; in the test on OVCAR-8 ovarian it was 89.9%; with OVCAR-5 ovarian, 128%; with OVCAR-4 ovarian, 121%; with IGROV1 ovarian, 50.5%; in the test on OVCAR-3 ovarian, 94.7%. The growth in the test on HS 578T breast was 101%; in the test with NCI/ADR-RES ovarian, 107%.

In the case of `COc1cc(NC(=O)CSc2nc3ccc(C)cc3c(=O)n2Cc2ccccc2)cc(OC)c1OC`, the growth in the test on OVCAR-8 ovarian was 41.3%; in the test with OVCAR-5 ovarian it was 96.3%; with OVCAR-4 ovarian, 23.9%; with SK-OV-3 ovarian, 40%; in the test on IGROV1 ovarian, 74.3%; in the test on OVCAR-3 ovarian it was 43.8%. Besides, the growth was 44.9% with HS 578T breast and 66.3% with NCI/ADR-RES ovarian.

For the molecule `C=CCn1c(-c2ccc(-c3nc4ccc(C)cc4[nH]3)cc2)n[nH]c1=S`, the growth in the test with OVCAR-8 ovarian is 94.4%; with OVCAR-5 ovarian, 101%; with OVCAR-4 ovarian, 90.4%; in the test on IGROV1 ovarian it was 97.9%; with HS 578T breast, 102%; with NCI/ADR-RES ovarian, 108%.

`O=C1/C=C/[C@@H](O)[C@@H]2C[C@@H](O)C[C@H]2/C=C/CCC[C@H](CCc2ccc3ncccc3c2)O1`: the growth is 17.7% in the test with RPMI-8226 leukemia; 27.5% in the test with OVCAR-5 ovarian; 14.3% in the test on OVCAR-4 ovarian; 17.5% in the test with SK-OV-3 ovarian; -4.38% (active) in the test with IGROV1 ovarian; -17.5% (active) with OVCAR-3 ovarian. The growth in the test with HS 578T breast is 41%; in the test with NCI/ADR-RES ovarian, 2.87% (active).

With `O=C1Nc2ccc(F)cc2/C1=C\c1c(-c2ccccc2)nc2ccccn12`, the growth with RPMI-8226 leukemia was 86.5%; in the test with OVCAR-5 ovarian, 73.7%; in the test with OVCAR-4 ovarian, 94.6%; in the test on SK-OV-3 ovarian it was 80.7%; with IGROV1 ovarian, 47.6%; with OVCAR-3 ovarian, 66.4%. The growth is 71.8% in the test on HS 578T breast and 38.1% in the test on NCI/ADR-RES ovarian.

As for `COc1ccc(C(=O)CC#N)cc1`, the growth in the test with RPMI-8226 leukemia was 110%; in the test on OVCAR-8 ovarian, 103%; in the test on OVCAR-4 ovarian, 107%; with SK-OV-3 ovarian, 112%; in the test on IGROV1 ovarian, 123%; with OVCAR-3 ovarian it was 112%. Besides, the results for the growth with HS 578T breast and with NCI/ADR-RES ovarian were 110% and 111%, respectively.

Consider `O=C(Nc1ccc(-c2ccc3c(c2)NC(=O)/C3=C\c2ccc[nH]2)cc1)NC1CC1`, for which the growth in the test with RPMI-8226 leukemia is 87%; in the test with OVCAR-8 ovarian it was 109%; in the test on OVCAR-4 ovarian, 98.3%; in the test on SK-OV-3 ovarian, 118%; in the test on IGROV1 ovarian, 96.6%; in the test on OVCAR-3 ovarian, 107%. Also, the growth was 97.1% in the test on HS 578T breast and 105% with NCI/ADR-RES ovarian.
